Structures can show the parent of a compound that is named as a salt.

This test concerns Escherichia coli IAI1. The test can be described thus: fold change of Putrescine concentration vs plate DMSO controls (fold change (ratio)); higher = more amine produced, active = hit call of the paper (significant change in both replicates, either direction). The following applies: incubation time: 27 h, anaerobic, 37 °C. In outline:
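Anaerobic mGAM cultures of four gut bacterial strains were grown at 37 °C for 27 h in 80 µL wells, starting at OD 0.1 before 1:1 dilution. Compounds were at 20 µM final (sweeteners 50 µM). Whole cultures were extracted with cold acetonitrile/methanol containing 0.1% formic acid and centrifuged. Amines were quantified by LC–triple-quadrupole MS (dynamic MRM) against external calibration curves and drift-corrected within batch. Each value is the fold change versus plate DMSO controls, averaged over 2 biological replicates.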
`O=C(O)c1cc(-c2ccc(F)cc2F)ccc1O` [Diflunisal] (20 µM): the “fold change of Putrescine concentration” value is 1.07 (inactive).

For `Fc1ccc([C@@H]2CCNC[C@H]2COc2ccc3c(c2)OCO3)cc1` [Paroxetine hydrochloride] (20 µM), the “fold change of Putrescine concentration” value is 0.692 (inactive).

`CCN(CC)CCOC(=O)C1(C2CCCCC2)CCCCC1` [Dicyclomine hydrochloride] (20 µM): the “fold change of Putrescine concentration” value is 0.988 (inactive).

On to `CN1[C@@H]2CC[C@H]1C[C@@H](OC(=O)c1c[nH]c3ccccc13)C2` [Tropisetron hydrochloride] (20 µM), for which the “fold change of Putrescine concentration” value is 0.982 (inactive).

In the case of `NC(=O)N1c2ccccc2CC(=O)c2ccccc21` [Oxcarbazepine] (20 µM), the “fold change of Putrescine concentration” value was 1 (inactive).

Take `N=C(NCCCCCCNC(=N)NC(=N)Nc1ccc(Cl)cc1)NC(=N)Nc1ccc(Cl)cc1` [Chlorhexidine] (20 µM): the “fold change of Putrescine concentration” value was 0.641 (inactive).

Take `CC(=O)Nc1ccccc1` [Acetanilide] (20 µM): the “fold change of Putrescine concentration” value is 1.04 (inactive).

On to `Nc1nc(N)nc(-c2cc(Cl)ccc2Cl)n1` [Irsogladine maleate] (20 µM), for which the “fold change of Putrescine concentration” value is 1.04 (inactive).

For the molecule `Cc1ccsc1C(=CCCN1CCC[C@@H](C(=O)O)C1)c1sccc1C` [Tiagabine hydrochloride] (20 µM), the “fold change of Putrescine concentration” value is 1.03 (inactive).

Take `CC(C)NCC(O)c1ccc(O)c(O)c1` (single isomer, unassigned; (-)) [(-) Isoproterenol hydrochloride] (20 µM): the “fold change of Putrescine concentration” value was 1 (inactive).

For `CN(C)CCN(Cc1ccccc1)c1ccccn1` [Tripelennamine hydrochloride] (20 µM), the “fold change of Putrescine concentration” value was 0.85 (inactive).

As for `C[C@H](NCc1ccc(OCc2cccc(F)c2)cc1)C(N)=O` [Safinamide] (20 µM), the “fold change of Putrescine concentration” value was 1 (inactive).

Regarding `Cc1cc(NS(=O)(=O)c2ccc(N)cc2)nc(C)n1` [Sulfisomidine] (20 µM), the “fold change of Putrescine concentration” value is 0.985 (inactive).

`O=C(O)Cc1ccccc1Nc1c(Cl)cccc1Cl` [Diclofenac sodium] (20 µM): the “fold change of Putrescine concentration” value is 1.02 (inactive).

Regarding `CN1CCCN=C1/C=C/c1cccs1` [Pyrantel tartrate] (20 µM), the “fold change of Putrescine concentration” value is 1.04 (inactive).

On to `CN(C(=O)C(Cl)Cl)c1ccc(OC(=O)c2ccco2)cc1` [Diloxanide furoate] (20 µM), for which the “fold change of Putrescine concentration” value is 1.02 (inactive).

Turning to `O=C(Oc1ccccc1)c1ccccc1O` [Phenyl salicylate] (20 µM), the “fold change of Putrescine concentration” value is 1.03 (inactive).

Take `CCCCC(C)(O)C/C=C/[C@H]1[C@H](O)CC(=O)[C@@H]1CCCCCCC(=O)OC` (mixture of isomers) [Misoprostol] (20 µM): the “fold change of Putrescine concentration” value was 0.988 (inactive).

Consider `Cc1cc(C(C)(C)C)c(O)c(C)c1CC1=NCCN1` [Oxymetazoline hydrochloride] (20 µM), for which the “fold change of Putrescine concentration” value was 0.983 (inactive).

Consider `CCN(CC)CCc1nc(-c2ccccc2)no1` [Oxolamine citrate salt] (20 µM), for which the “fold change of Putrescine concentration” value is 0.967 (inactive).

Turning to `COc1ccc2c(c1)c(CC(=O)OCC(=O)O)c(C)n2C(=O)c1ccc(Cl)cc1` [Acemetacin] (20 µM), the “fold change of Putrescine concentration” value is 1.06 (inactive).

Consider `Cn1cnc([N+](=O)[O-])c1Sc1ncnc2[nH]cnc12` [Azathioprine] (20 µM), for which the “fold change of Putrescine concentration” value was 0.977 (inactive).

For `CCOC(=O)c1ccc(N)cc1` [Benzocaine] (20 µM), the “fold change of Putrescine concentration” value is 0.92 (inactive).

Consider `COC1=C(OC)C(=O)C(CCCCCCCCCCO)=C(C)C1=O` [Idebenone] (20 µM), for which the “fold change of Putrescine concentration” value is 0.947 (inactive).

For `CC(=O)NCCCS(=O)(=O)O` [Acamprosate calcium] (20 µM), the “fold change of Putrescine concentration” value was 0.995 (inactive).

In the case of `CC(C)NCC(O)COc1cccc2[nH]c3ccccc3c12` (stereo unspecified) [Carazolol] (20 µM), the “fold change of Putrescine concentration” value was 0.922 (inactive).

For `CC(C(=O)O)c1ccc(N2Cc3ccccc3C2=O)cc1` (stereo unspecified) [Indoprofen] (20 µM), the “fold change of Putrescine concentration” value was 0.977 (inactive).

On to `CC1(C)S[C@@H]2[C@H](NC(=O)[C@H](N)c3ccccc3)C(=O)N2[C@H]1C(=O)O` [Ampicillin trihydrate] (20 µM), for which the “fold change of Putrescine concentration” value was 2.31 (active).

Take `CCN1CCCC1CNC(=O)c1cc(S(=O)(=O)CC)c(N)cc1OC` (stereo unspecified) [Amisulpride] (20 µM): the “fold change of Putrescine concentration” value is 1.01 (inactive).

On to `COC(=O)Nc1nc2cc(C(=O)c3ccc(F)cc3)ccc2[nH]1` [Flubendazol] (20 µM), for which the “fold change of Putrescine concentration” value is 0.943 (inactive).

Consider `CCOc1nc2cccc(C(=O)OCc3oc(=O)oc3C)c2n1Cc1ccc(-c2ccccc2-c2noc(=O)[nH]2)cc1` [Azilsartan medoxomil] (20 µM), for which the “fold change of Putrescine concentration” value is 1.02 (inactive).

For the origin of these results see the supplement of paper PMC12494721.
